A short description of test [1]: qHTS assay to test for compound auto fluorescence at 535 nm (green) in HEK293 cells (AID 720680). Background: In qHTS, concentration-response curves come from the screen itself.
Test [2] in a line: qHTS assay to test for compound auto fluorescence at 460 nm (blue) in HEK293 cell free culture (AID 720681). In a few lines: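 Test compounds were pinned into cell-free culture medium (DMEM with 10% FBS) and fluorescence was read directly at Ex/Em 405/460 nm. Signals were expressed as fluorescence equivalents of triamterene, with DMSO vehicle as control.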
A short description of test [3]: qHTS assay to test for compound auto fluorescence at 535 nm (green) in HEK293 cell free culture (AID 720682). In a few lines: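 Each library compound, or DMSO control, is added by pintool to medium alone, comprising DMEM and 10% FBS. Emission at 535 nm following 485 nm excitation is quantified against fluorescein.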
Test [4] in a line: qHTS assay to test for compound auto fluorescence at 590 nm (red) in HEK293 cell free culture (AID 720683). The method in brief: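 Tox21 10K library compounds were pinned into cell-free DMEM with 10% FBS and fluorescence was read at excitation 540 nm. Activity is expressed as Rose Bengal sodium equivalency.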
A short description of test [5]: qHTS assay to test for compound auto fluorescence at 590 nm (red) in HepG2 cell free culture (AID 720684). In a few lines:
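Measured in medium alone (MEM containing 10% FBS) following pintool addition of compound; emission at 590 nm with 540 nm excitation, referenced to Rose Bengal sodium.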

A short description of test [6]: qHTS assay to test for compound auto fluorescence at 460 nm (blue) in HepG2 cell free culture (AID 720685). In a few lines:
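Compound (23 nL) or DMSO pinned into cell-free MEM with 10% FBS; blue fluorescence read at 405/460 nm excitation/emission, expressed as auto-fluorescence equivalency to triamterene.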

Test [7] is described as follows: qHTS assay to test for compound auto fluorescence at 460 nm (blue) in HepG2 cells (AID 720687). In a few lines: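 Cells (2,000/well in MEM with 10% FBS) attached overnight at 37 C, then were exposed to compound or DMSO for 1 hr at 37 C, 5% CO2. Fluorescence read at Ex/Em 405/460 nm, expressed as triamterene-equivalent signal.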
Test [8] addresses Glucocorticoid receptor (Homo sapiens) (UniProt P04150). Nature of the test: qHTS assay to identify small molecule agonists of the glucocorticoid receptor (GR) signaling pathway (AID 720691; active = well fitted activation curve with a large enough effect in the signal ratio in the repeat runs, not every such curve was filed as active; the % refers to the signal ratio). In a few lines: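 GR-bla HeLa cells carrying a GRE-driven beta-lactamase reporter, exposed to compounds for 18 h at 37 C. Reporter activation read as fluorescence after 2 h with LiveBLAzer B/G FRET substrate at room temperature.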

Test [9] shares this target. In words: qHTS assay to identify small molecule antagonists of the glucocorticoid receptor (GR) signaling pathway (AID 720692; active = well fitted inhibition curve with a large enough effect in the signal ratio in the repeat runs, not every such curve was filed as active; the % refers to the signal ratio; note: potency is the fitted concentration of half-maximal effect). In a few lines:
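GR-bla HeLa cells carrying a GRE-driven beta-lactamase reporter received compound after 4 h plating, then dexamethasone (5 nM final). After 18 h at 37C, the FRET substrate was loaded for 2 h at room temperature and fluorescence read.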

Several values for one entry are separate records, joined by “and”; a condition that tells them apart may be missing. Equal values may be shown once. Inconclusive results are not listed. Activity calls are given as the source filed them. Unless noted, calls come from the whole dose curve; as a rule, active = well fitted curve in the direction sought with a large enough effect in the repeat runs; inconclusive = weak or mixed curves; inactive = flat fitted curve, though single readings scatter.

Our source for the outcome and Potency values is PubChem BioAssay (Tox21).

Glucocorticoid receptor (Homo sapiens), sequence (P04150 whole entry, looked up): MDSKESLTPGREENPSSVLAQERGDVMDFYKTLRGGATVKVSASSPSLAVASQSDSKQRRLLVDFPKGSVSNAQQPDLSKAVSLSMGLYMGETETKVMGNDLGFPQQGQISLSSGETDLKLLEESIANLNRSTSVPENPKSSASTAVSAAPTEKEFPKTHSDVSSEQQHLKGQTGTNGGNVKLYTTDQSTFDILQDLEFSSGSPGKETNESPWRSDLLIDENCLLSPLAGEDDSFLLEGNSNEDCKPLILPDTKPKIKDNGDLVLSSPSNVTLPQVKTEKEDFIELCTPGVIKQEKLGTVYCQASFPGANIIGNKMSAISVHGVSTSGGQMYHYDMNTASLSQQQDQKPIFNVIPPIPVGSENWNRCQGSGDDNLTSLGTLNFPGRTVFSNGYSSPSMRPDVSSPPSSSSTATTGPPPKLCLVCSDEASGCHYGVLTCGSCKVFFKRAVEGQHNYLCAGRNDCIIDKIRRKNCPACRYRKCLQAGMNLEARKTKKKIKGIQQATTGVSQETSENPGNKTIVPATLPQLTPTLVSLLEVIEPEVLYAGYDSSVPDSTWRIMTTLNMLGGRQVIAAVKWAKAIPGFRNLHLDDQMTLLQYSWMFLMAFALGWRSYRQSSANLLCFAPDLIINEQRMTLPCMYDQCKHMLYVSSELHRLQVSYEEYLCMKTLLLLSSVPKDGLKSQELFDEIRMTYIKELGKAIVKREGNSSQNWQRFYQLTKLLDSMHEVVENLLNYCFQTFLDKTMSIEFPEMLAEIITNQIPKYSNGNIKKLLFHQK

Take `CCOC(=O)c1ccccc1N`: the call in test [1], in [3], in test [4], in test [5] and in test [8] was inactive. Besides, the Potency result in test [2], in test [6], in test [7] and in test [9] was “inactive” in each case.

Consider `CC1(C)Cc2cccc(O)c2O1`, for which the compound was classed as inactive in test [1], in test [3], in test [4] and in test [5]. Further, the Potency entry in test [2], in test [6] and in test [7] was “inactive” in each case.

For the compound `O=[N+]([O-])c1ccc(Nc2ccccc2)cc1`, the compound was called inactive in test [1], in [3], in test [4], in test [5] and in test [8]. Moreover, the Potency result in test [2], in [6] and in [7] was “inactive” each time.

For `Clc1ccc(C(Cl)(Cl)Cl)cc1`, the result in [1], in test [3], in [4], in test [5] and in test [8] was inactive. Also, the Potency entry in test [2], in [6], in [7] and in [9] was “inactive” each time.

As for `CCNc1nc(Cl)nc(NC(C)(C)C#N)n1`, the call in test [1], in [3], in test [4], in test [5] and in [8] was inactive. Further, the Potency result in test [2], in test [6] and in [7] was “inactive” throughout.

For the compound `CN(C)c1nc(=O)n(C2CCCCC2)c(=O)n1C`, the compound was classed as inactive in test [1], in [3], in test [4] and in test [5]. Besides, the Potency result in test [2], in test [6] and in [7] was “inactive” each time.

`ClCc1ccccn1`: the compound was called inactive in [1], in [3], in [4], in [5] and in [8]. The Potency result in test [2], in test [6], in [7] and in test [9] was “inactive” each time.

In the case of `Cl`, the result in [1], in [3], in test [4] and in test [5] was inactive. Further, the Potency result in [2], in test [6] and in test [7] was “inactive” each time.

Turning to `CNC(=O)Oc1cccc2c1OC(C)(C)C2`, the call in test [1], in [3], in test [4], in test [5] and in [8] was inactive. Also, the Potency result in test [2], in [6] and in test [7] was “inactive” in each case.

Consider `CC1CC(=O)O1` (stereo unspecified), for which the outcome in [1], in test [3], in [4], in [5] and in [8] was inactive. For the same compound, the Potency entry in test [2], in [6], in test [7] and in [9] was “inactive” throughout.

With `O=C(O)CF`, the outcome in test [1], in test [3], in test [4] and in test [5] was inactive. The Potency result in test [2], in test [6] and in test [7] was “inactive” throughout.

`CCOP(=S)(OCC)OP(=S)(OCC)OCC`: the result in test [1], in test [3], in [4], in [5] and in [8] was inactive. The Potency entry in [2], in test [6] and in [7] was “inactive” each time.

Turning to `CCOP(=O)(OCC)OCC`, the result in [1], in test [3], in test [4], in [5] and in test [8] was inactive. Further, the Potency result in test [2], in test [6], in [7] and in [9] was “inactive” in each case.

With `CC1(C)C(C(=O)OC(C#N)c2cccc(Oc3ccccc3)c2)C1(C)C` (stereo unspecified), the compound was called inactive in test [1], in test [3], in test [4] and in [5]. Moreover, the Potency result in test [2], in [6] and in test [7] was “inactive” each time.

With `S=c1[nH]c2ccccc2[nH]1`, the compound was classed as inactive in test [1], in test [3], in [4], in test [5] and in test [8]. Also, the Potency result in [2], in test [6] and in [7] was “inactive” in each case.

`Nc1ncn[nH]1`: the compound was classed as inactive in [1], in [3], in [4], in [5] and in test [8]. Besides, the Potency entry in test [2], in test [6], in test [7] and in test [9] was “inactive” each time.

`ClC(Cl)(Cl)c1ccccc1`: the compound was classed as inactive in test [1], in test [3], in test [4], in [5] and in test [8]. Moreover, the Potency entry in test [2], in test [6] and in test [7] was “inactive” in each case.

As to `C=CC(=O)OCC(CC)(COC(=O)C=C)COC(=O)C=C`, the result in [1], in test [3], in test [4] and in [5] was inactive. Moreover, the Potency result in [2], in test [6] and in test [7] was “inactive” each time.

For `C[C@]12CCC(=O)C=C1CC[C@@H]1[C@@H]2CC[C@@]2(C)[C@H]1CC[C@]2(C)O`, the outcome in [1], in [3], in test [4], in [5] and in [8] was inactive. Further, the Potency result in test [2], in [6] and in test [7] was “inactive” each time. Besides, in [9], the Potency was 6.01 µM (active) and 4.25 µM (active) and 2.61 µM (active).

With `CCCCCCCC[N+](C)(CCCCCCCC)CCCCCCCC`, the outcome in test [1], in test [3], in test [4] and in test [5] was inactive. Moreover, the Potency result in test [2], in test [6] and in test [7] was “inactive” throughout.

For the compound `O=NN(c1ccccc1)c1ccccc1`, the call in test [1], in [3], in [4], in [5] and in test [8] was inactive. Moreover, the Potency entry in test [2], in test [6] and in test [7] was “inactive” throughout.

In the case of `O=[N+]([O-])/N=C1\NCCN1Cc1ccc(Cl)nc1`, the compound was called inactive in test [1], in test [3], in test [4], in test [5] and in test [8]. In addition, the Potency entry in [2], in [6], in [7] and in test [9] was “inactive” each time.

`ClCC(Cl)CCl`: the compound was classed as inactive in [1], in test [3], in test [4], in test [5] and in test [8]. Further, the Potency entry in test [2], in test [6], in [7] and in [9] was “inactive” in each case.

For `Clc1ccccc1-c1nnc(-c2ccccc2Cl)nn1`, the compound was called inactive in [1], in [3], in test [4] and in [5]. Moreover, the Potency entry in test [2], in [6] and in [7] was “inactive” in each case.

As to `CCC/C=N/O`, the result in test [1], in test [3], in test [4], in test [5] and in test [8] was inactive. Further, the Potency result in [2], in test [6], in test [7] and in test [9] was “inactive” throughout.

For the compound `ClC(Cl)=C(Cl)C(Cl)=C(Cl)Cl`, the compound was called inactive in test [1], in test [3], in test [4], in test [5] and in test [8]. For the same compound, the Potency entry in test [2], in test [6], in [7] and in test [9] was “inactive” in each case.

For `OC(c1ccc(Cl)cc1)(c1cncnc1)c1ccccc1Cl` (stereo unspecified), the outcome in [1], in test [3], in test [4], in test [5] and in test [8] was inactive. In addition, the Potency entry in [2], in test [6] and in test [7] was “inactive” each time. Besides, the Potency in [9] was 49 µM (active).

As to `CCOP(=S)(OCC)SCn1c(=O)oc2cc(Cl)ccc21`, the call in [1], in test [3], in [4], in test [5] and in test [8] was inactive. For the same compound, the Potency entry in test [2], in test [6], in test [7] and in test [9] was “inactive” each time.

Turning to `CCCCCCCCCc1ccc(O)cc1`, the result in test [1], in [3], in test [4] and in test [5] was inactive. For the same compound, the Potency result in test [2], in test [6] and in [7] was “inactive” in each case.
